Test results reported in PubChem BioAssay (Tox21).
Inconclusive results are not listed. A call without a number means that no potency is given here. The source made the active and inactive calls. Unless noted, calls come from the whole dose curve; as a rule, active = well fitted curve in the direction sought with a large enough effect in the repeat runs; inconclusive = weak or mixed curves; inactive = no such curve, though single readings can be large; an effect the other way counts as inactive or inconclusive.

Experiments:
[1] = qHTS assay to identify small molecule antagonists of the thyroid receptor (TR) signaling pathway - cell viability counter screen (AID 743064); note: nearly all actives have a fitted effect of over 50% in size
Outline: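 GH3.TRE-Luc rat pituitary cells carrying a TRE-luciferase reporter were treated with compound plus 1 nM T3 (final) for 23.5 h at 37 °C. Viability was then read in the same wells by CellTiter-Fluor fluorescence after a further 30 min.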

[2] = qHTS assay to identify small molecule antagonists of the thyroid receptor (TR) signaling pathway (AID 743065); note: series mostly up to about 70 µM; nearly all actives have a fitted effect of over 55% in size
Outline: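 GH3.TRE-Luc rat pituitary cells (two TREs driving luciferase) were dosed with compound, then stimulated with 1 nM T3 (final) for 23.5 h at 37 C. ONE-Glo luminescence was the read-out, with CellTiter-Fluor fluorescence as the cytotoxicity counter-screen.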

[3] = system: thyroid hormone receptor (rat, GH3 cells); experiment: qHTS assay to identify small molecule agonists of the thyroid receptor (TR) signaling pathway (AID 743066; calls by dose curve)
[4] = qHTS assay to identify small molecule antagonists of the estrogen receptor alpha (ER-alpha) signaling pathway - cell viability counter screen (AID 743074; calls by dose curve;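 note: HEK293 cells carrying ER-alpha-UAS-bla reporter stimulated with 17beta-estradiol; nearly all actives have a fitted effect of over 45% in size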)
[5] = qHTS assay to identify small molecule antagonists of the estrogen receptor alpha (ER-alpha) signaling pathway using the BG1 cell line - cell viability counter screen (AID 743081);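 note: compound given together with 17beta-estradiol as the ER stimulus; series mostly up to about 70 µM; nearly all actives have a fitted effect of over 45% in size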
Aromatase (Homo sapiens) = Aromatase (Homo sapiens) (UniProt P11511); experiment: qHTS assay to identify aromatase inhibitors (AID 743083); note: series mostly up to about 70 µM; nearly all actives have a fitted effect of over 55% in size
Aromatase (Homo sapiens), sequence (P11511 whole entry, looked up): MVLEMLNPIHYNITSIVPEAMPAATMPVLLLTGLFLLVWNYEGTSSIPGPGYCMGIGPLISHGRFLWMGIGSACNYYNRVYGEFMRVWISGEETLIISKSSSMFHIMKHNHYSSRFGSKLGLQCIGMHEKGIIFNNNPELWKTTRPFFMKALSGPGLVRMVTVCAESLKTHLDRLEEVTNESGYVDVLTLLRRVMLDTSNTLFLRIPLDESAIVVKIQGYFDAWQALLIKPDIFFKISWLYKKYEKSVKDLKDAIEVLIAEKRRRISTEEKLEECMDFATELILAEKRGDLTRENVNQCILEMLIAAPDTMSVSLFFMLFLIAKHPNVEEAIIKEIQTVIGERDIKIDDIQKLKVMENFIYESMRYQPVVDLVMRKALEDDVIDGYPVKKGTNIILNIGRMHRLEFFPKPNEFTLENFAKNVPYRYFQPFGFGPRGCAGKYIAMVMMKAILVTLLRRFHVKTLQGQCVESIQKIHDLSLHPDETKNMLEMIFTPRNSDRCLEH

[6] = qHTS assay to identify aromatase inhibitors - cell viability counter screen (AID 743084);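 note: cells stimulated with testosterone during compound exposure; nearly all actives have a fitted effect of over 55% in size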
[7] = target: Peroxisome proliferator-activated receptor gamma (Homo sapiens) (UniProt P37231); experiment: qHTS assay to identify small molecule agonists of the peroxisome proliferator-activated receptor gamma (PPARg) signaling pathway (AID 743094; active = well fitted activation curve with a large enough effect in the signal ratio in the repeat runs, not every such curve was filed as active; the % refers to the signal ratio)
Peroxisome proliferator-activated receptor gamma (Homo sapiens), sequence (P37231 whole entry, looked up): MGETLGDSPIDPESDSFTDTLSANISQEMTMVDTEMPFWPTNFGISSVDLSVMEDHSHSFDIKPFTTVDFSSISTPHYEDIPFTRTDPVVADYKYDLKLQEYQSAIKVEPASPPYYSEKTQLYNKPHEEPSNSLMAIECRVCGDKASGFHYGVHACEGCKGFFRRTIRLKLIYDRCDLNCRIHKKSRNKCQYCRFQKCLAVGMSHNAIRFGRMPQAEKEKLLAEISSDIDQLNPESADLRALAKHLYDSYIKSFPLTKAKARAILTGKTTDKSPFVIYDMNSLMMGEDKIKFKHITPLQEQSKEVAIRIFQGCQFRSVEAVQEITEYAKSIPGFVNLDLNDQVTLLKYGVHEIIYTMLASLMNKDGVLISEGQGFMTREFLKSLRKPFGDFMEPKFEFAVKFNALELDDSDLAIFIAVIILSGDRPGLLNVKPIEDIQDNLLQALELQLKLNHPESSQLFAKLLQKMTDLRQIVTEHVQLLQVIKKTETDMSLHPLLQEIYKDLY
Outline: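 Fluorescence-based beta-lactamase readout in HEK293H PPARg UAS-bla cells after 17 h compound exposure (37C) and 1 h B/G FRET substrate incubation at room temperature.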

[8] = qHTS assay to identify small molecule antagonists of the peroxisome proliferator-activated receptor gamma (PPARg) signaling pathway - cell viability counter screen (AID 743194); note: nearly all actives have a fitted effect of over 55% in size
Outline: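 Cytotoxicity counter screen in PPARg-bla HEK293H cells, same wells as reporter assay. Compounds plus 50 nM rosiglitazone (final) for 17 h at 37 C, then viability read by CellTiter-Glo luminescence.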

[9] = qHTS assay for small molecule agonists of the antioxidant response element (ARE) signaling pathway (AID 743202; active = well fitted activation curve with a large enough effect in the signal ratio in the repeat runs, not every such curve was filed as active; the % refers to the signal ratio)
Outline: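 HepG2 ARE-bla cells; 16 h treatment at 37 C; FRET-based beta-lactamase fluorescence read after 2 h substrate incubation at room temperature.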

[10] = qHTS assay for small molecule agonists of the antioxidant response element (ARE) signaling pathway - cell viability counter screen (AID 743203; calls by dose curve; note: nearly all actives have a fitted effect of over 55% in size; note: potency is the fitted concentration of half-maximal effect)
Outline: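 Parallel cytotoxicity read-out for the ARE-bla screen: HepG2 reporter cells, 16 hrs with compounds, then CellTiter-Glo luminescence.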

[11] = qHTS assay for small molecule activators of the heat shock response signaling pathway - cell viability counter screen (AID 743209); note: nearly all actives have a fitted effect of over 50% in size; note: potency is the fitted concentration of half-maximal effect
Outline: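 To flag cytotoxic compounds, HSE-bla HeLa cells plated at 1500 cells/well were dosed for 5 h at 37 C, followed by the reporter FRET read and then CellTiter-Glo, with luminescence recorded 30 min after reagent addition.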

[12] = qHTS assay for small molecule activators of the heat shock response signaling pathway (AID 743210; active = well fitted activation curve with a large enough effect in the signal ratio in the repeat runs, with a control signal flat, not every such curve was filed as active; the % refers to the signal ratio;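 note: HeLa cells with beta-lactamase reporter driven by heat shock elements; series mostly up to about 63 µM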)
Outline: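 Following overnight attachment, HSE-bla HeLa cells received test compounds for 5 h at 37 C; beta-lactamase activity was then detected via FRET substrate fluorescence.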

[13] = qHTS assay to identify small molecule that activate the aryl hydrocarbon receptor (AhR) signaling pathway - cell viability counter screen (AID 743086);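 note: HepG2 liver cells carrying the AhR DRE luciferase reporter; series mostly up to about 70 µM; nearly all actives have a fitted effect of over 45% in size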
Outline: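 HepG2-AhR-luc (HG2L7.5c1) cells, 4000/well, treated 24 h at 37 C with compound; viability measured as CellTiter-Fluor fluorescence after 30 min in the same wells as the luciferase read.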

[14] = target: Aryl hydrocarbon receptor (Homo sapiens) (UniProt P35869); experiment: qHTS assay to identify small molecule that activate the aryl hydrocarbon receptor (AhR) signaling pathway (AID 743085);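 note: HG2L7.5c1 human HepG2 liver cells with stably integrated DRE-driven firefly reporter; series mostly up to about 70 µM; nearly all actives have a fitted effect of over 15% in size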
Aryl hydrocarbon receptor (Homo sapiens), sequence (P35869 whole entry, looked up): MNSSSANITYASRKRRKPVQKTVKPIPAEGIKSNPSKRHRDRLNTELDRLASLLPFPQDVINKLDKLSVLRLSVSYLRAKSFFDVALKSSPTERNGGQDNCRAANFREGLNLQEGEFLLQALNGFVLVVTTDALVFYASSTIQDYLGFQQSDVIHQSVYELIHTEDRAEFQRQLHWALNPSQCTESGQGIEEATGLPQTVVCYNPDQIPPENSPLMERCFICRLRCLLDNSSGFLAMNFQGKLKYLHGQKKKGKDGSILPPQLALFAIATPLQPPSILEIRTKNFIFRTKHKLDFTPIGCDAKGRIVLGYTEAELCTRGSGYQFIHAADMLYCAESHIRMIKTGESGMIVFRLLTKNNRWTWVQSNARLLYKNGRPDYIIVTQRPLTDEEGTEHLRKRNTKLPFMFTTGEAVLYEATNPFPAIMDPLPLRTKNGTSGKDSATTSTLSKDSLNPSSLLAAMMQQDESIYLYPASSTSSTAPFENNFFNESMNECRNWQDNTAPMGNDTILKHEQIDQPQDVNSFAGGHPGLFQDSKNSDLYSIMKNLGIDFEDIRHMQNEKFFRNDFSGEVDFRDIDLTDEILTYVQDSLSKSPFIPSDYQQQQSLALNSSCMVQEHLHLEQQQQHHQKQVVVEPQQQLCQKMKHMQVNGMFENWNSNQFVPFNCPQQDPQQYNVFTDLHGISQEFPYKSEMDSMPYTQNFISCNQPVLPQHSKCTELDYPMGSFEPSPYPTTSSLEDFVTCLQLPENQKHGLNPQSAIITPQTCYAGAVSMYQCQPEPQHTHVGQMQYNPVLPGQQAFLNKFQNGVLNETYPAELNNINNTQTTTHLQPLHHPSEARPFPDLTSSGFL
Outline: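 HepG2 cells (HG2L7.5c1) stably carrying a firefly luciferase reporter driven by 20 dioxin responsive elements were exposed to compound for 24 h at 37C after a 5 h settling period; luminescence rise (ONE-Glo) indicated activation.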

[15] = target: Peroxisome proliferator-activated receptor gamma (Homo sapiens) (UniProt P37231); experiment: qHTS assay to identify small molecule antagonists of the peroxisome proliferator-activated receptor gamma (PPARg) signaling pathway (AID 743191; calls by dose curve; note: series mostly up to about 63 µM; nearly all actives have a fitted effect of over 30% in size)
Outline: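 GeneBLAzer PPARg UAS-bla HEK293H cells, 5 h post-plating, exposed to compounds 17 h at 37C. LiveBLAzer B/G FRET substrate added for 1 h at room temperature; beta-lactamase reporter read by fluorescence intensity.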

[16] = target: Estrogen receptor (Homo sapiens) (UniProt P03372); experiment: qHTS assay to identify small molecule agonists of the estrogen receptor alpha (ER-alpha) signaling pathway (AID 743075; calls by dose curve;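 note: HEK293 GripTite cells with ER-alpha and UAS-driven beta-lactamase reporter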)
Estrogen receptor (Homo sapiens), sequence (P03372 whole entry, looked up): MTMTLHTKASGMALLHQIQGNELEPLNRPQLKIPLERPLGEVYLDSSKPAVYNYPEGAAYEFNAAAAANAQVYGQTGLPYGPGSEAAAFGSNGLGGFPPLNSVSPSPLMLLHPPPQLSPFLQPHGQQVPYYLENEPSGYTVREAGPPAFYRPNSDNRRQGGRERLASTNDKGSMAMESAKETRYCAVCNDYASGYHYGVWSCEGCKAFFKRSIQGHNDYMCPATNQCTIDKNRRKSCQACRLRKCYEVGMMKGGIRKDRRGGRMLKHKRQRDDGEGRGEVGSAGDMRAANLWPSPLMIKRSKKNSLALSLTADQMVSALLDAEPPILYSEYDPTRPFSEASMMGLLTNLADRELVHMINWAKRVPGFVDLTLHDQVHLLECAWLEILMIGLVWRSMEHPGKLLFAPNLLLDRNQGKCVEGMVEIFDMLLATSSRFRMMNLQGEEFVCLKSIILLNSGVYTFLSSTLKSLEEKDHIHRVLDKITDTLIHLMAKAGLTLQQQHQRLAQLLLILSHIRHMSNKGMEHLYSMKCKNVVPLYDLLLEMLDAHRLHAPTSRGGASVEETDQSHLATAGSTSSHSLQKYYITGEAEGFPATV

[17] = target: Estrogen receptor (Homo sapiens) (UniProt P03372); experiment: qHTS assay to identify small molecule agonists of the estrogen receptor alpha (ER-alpha) signaling pathway using the BG1 cell line (AID 743079); note: nearly all actives have a fitted effect of over 20% in size
[18] = qHTS assay to identify small molecule antagonists of the estrogen receptor alpha (ER-alpha) signaling pathway using the BG1 cell line (AID 743080; calls by dose curve;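 note: BG1 cells stimulated with 17beta-estradiol alongside compound; series mostly up to about 70 µM; nearly all actives have a fitted effect of over 25% in size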)
Outline: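 Seeding, 24 h rest, compound transfer from DMSO, 17beta-estradiol addition, 21.5 h incubation, CellTiter-Fluor (30 min, 37 C), then ONE-Glo (30 min, room temperature): this sequence was run on BG1-Luc-4E2 reporter cells.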

Structure (SMILES)	Potency [1]	Potency [2]	Potency [3]	Potency [4]	Potency [5]	Potency (Aromatase (Homo sapiens))	Potency [6]	outcome [7]	Potency [8]	Potency [9]	Potency [10]	Potency [11]	Potency [12]	Potency [13]	Potency [14]	Potency [15]	Potency [16]	Potency [17]	Potency [18]
COc1ccc(N)c([N+](=O)[O-])c1	inactive	inactive	inactive	inactive	inactive	inactive	inactive	inactive	inactive	inactive	inactive	inactive	inactive	–	–	–	–	–	–
CC(=O)C(C)=O	inactive	inactive	inactive	inactive	inactive	inactive	inactive	inactive	inactive	inactive	inactive	inactive	inactive	inactive	–	–	–	–	–
Cc1cccc(C)c1NC(=O)c1cc(S(N)(=O)=O)c(Cl)cc1O	inactive	inactive	inactive	–	inactive	inactive	inactive	inactive	inactive	inactive	inactive	inactive	inactive	inactive	inactive	inactive	–	–	–
Cc1ccccc1S(N)(=O)=O	inactive	inactive	inactive	inactive	inactive	–	–	–	inactive	–	inactive	inactive	inactive	inactive	–	–	–	–	–
Nc1ccc(S(=O)(=O)NCc2ccccc2)cc1	inactive	inactive	inactive	inactive	inactive	inactive	inactive	inactive	inactive	inactive	inactive	inactive	inactive	inactive	–	inactive	–	–	–
CC(C(=O)O)c1ccc(C(=O)c2cccs2)cc1 (centres undefined)	inactive	inactive	inactive	inactive	inactive	inactive	inactive	–	inactive	inactive	inactive	inactive	inactive	inactive	–	–	–	–	–
CCCCOC(=O)CCCCC(=O)OCCCC	inactive	inactive	inactive	inactive	inactive	–	inactive	inactive	inactive	inactive	inactive	inactive	inactive	inactive	inactive	–	–	–	–
CCC1CCC(CCC(=O)O)C1 (centres undefined)	inactive	inactive	inactive	inactive	inactive	inactive	inactive	–	inactive	–	inactive	inactive	–	inactive	–	–	–	–	–
CCCCCCCCCCCCCCCCCC(=O)OCC(CC)CCCC (centres undefined)	inactive	inactive	inactive	–	inactive	inactive	–	inactive	inactive	–	inactive	inactive	inactive	inactive	–	inactive	–	–	–
O=C(O)c1ccc(O)cc1O	inactive	inactive	inactive	inactive	inactive	inactive	inactive	inactive	inactive	inactive	inactive	inactive	inactive	inactive	–	inactive	–	–	–
CCCCCCCCCCCCCOC(=O)CCSCCC(=O)OCCCCCCCCCCCCC	inactive	inactive	inactive	inactive	inactive	inactive	inactive	inactive	inactive	inactive	inactive	inactive	inactive	inactive	–	–	–	–	–
CC1CCC(C(C)CS)CC1S (centres undefined)	inactive	inactive	inactive	inactive	inactive	inactive	inactive	inactive	–	–	15.4 µM (active)	38.9 µM (active)	–	inactive	inactive	–	–	–	–
CC(=O)N[C@@H](Cc1ccc(O)cc1)C(=O)O	inactive	inactive	inactive	inactive	inactive	–	–	–	inactive	inactive	inactive	inactive	inactive	inactive	–	–	–	–	–
N[C@@H](Cc1cc(I)c(O)c(I)c1)C(=O)O	inactive	inactive	inactive	–	–	inactive	inactive	inactive	inactive	inactive	inactive	inactive	inactive	inactive	inactive	–	inactive	inactive	inactive
O=C1OC(=O)c2c(Br)c(Br)c(Br)c(Br)c21	inactive	inactive	inactive	inactive	inactive	–	inactive	inactive	inactive	–	inactive	inactive	inactive	inactive	–	–	–	–	–
CC(O)Cn1cnc2c1c(=O)n(C)c(=O)n2C (centres undefined)	inactive	inactive	inactive	–	inactive	inactive	inactive	inactive	inactive	inactive	–	inactive	inactive	inactive	–	–	–	–	–
